# Bioassay records deposited in PubChem by Buhrlage Lab, Dana-Farber Cancer Institute and Novartis Institutes for BioMedical Research (Cambridge, Mass).
# USP10 block – human USP10 deubiquitinase inhibition | Q14694 | purified USP10, Ub-rhodamine fluorescence, 60 min | inhibition, % at 20 µM | 1.1% of 47,000 active | AID 1645856
# Target sequence (Q14694 whole entry, looked up): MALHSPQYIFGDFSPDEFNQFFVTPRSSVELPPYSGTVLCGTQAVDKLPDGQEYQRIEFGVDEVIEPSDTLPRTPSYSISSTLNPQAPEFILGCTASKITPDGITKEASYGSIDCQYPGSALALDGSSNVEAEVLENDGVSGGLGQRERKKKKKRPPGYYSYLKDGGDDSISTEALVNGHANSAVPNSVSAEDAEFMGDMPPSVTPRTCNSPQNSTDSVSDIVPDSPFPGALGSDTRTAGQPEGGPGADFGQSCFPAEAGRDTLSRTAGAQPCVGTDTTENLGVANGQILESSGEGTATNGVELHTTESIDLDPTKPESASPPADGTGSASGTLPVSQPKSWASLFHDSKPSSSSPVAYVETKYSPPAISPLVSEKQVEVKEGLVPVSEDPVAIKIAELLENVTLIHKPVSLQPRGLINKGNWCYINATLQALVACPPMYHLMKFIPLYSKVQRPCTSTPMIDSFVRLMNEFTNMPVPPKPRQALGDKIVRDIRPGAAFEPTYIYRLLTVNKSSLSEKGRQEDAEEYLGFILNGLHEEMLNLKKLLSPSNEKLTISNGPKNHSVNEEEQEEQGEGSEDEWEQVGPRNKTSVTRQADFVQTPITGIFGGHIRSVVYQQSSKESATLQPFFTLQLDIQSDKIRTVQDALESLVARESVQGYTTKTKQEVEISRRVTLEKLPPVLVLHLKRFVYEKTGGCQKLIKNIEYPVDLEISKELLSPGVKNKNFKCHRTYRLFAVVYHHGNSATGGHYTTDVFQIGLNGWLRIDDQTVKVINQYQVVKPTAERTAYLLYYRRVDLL
# USP7 block – blocks human USP7 ubiquitin-rhodamine cleavage; Q93009; purified USP7, Ub-rhodamine cleavage fluorescence; inhibition, % at 20 µM; 0.3% of 47,000 active
# USP30 block – inhibitors of human USP30 deubiquitinase; purified USP30, Ub-rhodamine cleavage fluorescence; Q70CQ3; inhibition, % at 25 µM; 5.3% of 47,000 active
# USP17 inh – human USP17-like deubiquitinase inhibition; inhibition, % at 50 µM; A8MUK1; AID 1645855; purified USP17, Ub-rhodamine cleavage fluorescence, 3 h; 6.5% of 47,000 active
# USP28 block – inhibitors of human USP28 deubiquitinase; inhibition, % at 25 µM; 3% of 47,000 active; purified USP28, Ub-rhodamine cleavage fluorescence, 30 min; Q96RU2
# USP8 inh – human USP8 deubiquitinase inhibition | P40818 | purified USP8, Ub-rhodamine cleavage fluorescence, 30 min | inhibition, % at 20 µM | 4.2% of 47,000 active | AID 1645853
# Numbers without * were called inactive; i = inactive; x = no result shown. Sampled rows, rich in hits. Any-hit rate of the full collection: about 13%. Rule as the data show it: active = inhibition above about 30%; inactive = the rest.
SMILES,USP10 block,USP7 block,USP30 block,USP17 inh,USP28 block,USP8 inh
O=C(COC(=O)c1ccc(Cl)s1)c1ccc2[nH]c(=O)[nH]c2c1,11,8,-26,42*,6,32*
COc1ccc(/C=C/C(=O)Nc2cccc(S(=O)(=O)Nc3ccccc3Cl)c2)c(OC)c1,62*,9,69*,7,52*,66*
Cc1nn(C)c(C)c1CC(=O)Nc1nnc(C2CCCCC2)s1,2,3,26,11,41*,0
CCOC(=O)c1ccc(NC(=O)Cn2cnc3c(nnn3-c3cccc(Cl)c3)c2=O)cc1,0,-8,13,33*,-11,-14
COc1ccc(C(=O)Nc2cc(-c3cccnc3)no2)cn1,3,2,15,0,0,-2
COc1ccccc1CNC(=O)c1cnc(Nc2ccccc2OC)c2ccccc12,-3,2,-12,-4,-9,7
Cc1ccc(S(=O)(=O)N=C(c2ccccc2)N2CCCC2)cc1,0,0,18,14,12,15
CCOC(=O)c1ccc(NC(=O)c2ccc(SCCN3CCOCC3)nc2)cc1,0,5,18,22,0,12
COc1ccc(S(=O)(=O)N2CCC3(CC2)NC(=O)c2ccccc2N3)cc1,13,3,-12,0,-14,-1
Cc1ccc(NC(=O)CSc2nnc(-c3ccncc3)o2)cc1F,0,0,6,46*,-5,-3
O=C(Cn1nc2ccc(C(=O)NCc3ccccc3)cn2c1=O)Nc1ccc2c(c1)OCO2,12,2,-22,52*,8,1
O=C(COC(=O)[C@@H]1CCCN1S(=O)(=O)c1ccc(Cl)cc1)Nc1ccccc1,4,-5,-1,-5,-3,3
C[C@@H](C(=O)N1CCN(c2ccc(F)cc2)CC1)n1c(=O)[nH]c2ccccc2c1=O,1,0,24,1,5,1
COc1ccc(NCc2cc(=O)[nH]c3ccccc23)cc1,3,0,37*,15,24,17
O=c1c2ccccc2c(-c2nc(-c3cccnc3)no2)cn1-c1ccc(F)cc1,1,5,15,22,0,2
O=S1(=O)NC(=NCCc2cccc(F)c2)c2ccccc21,1,2,34*,49*,6,22
O=c1c2sccc2n2c(=O)[nH]nc2n1CCc1ccccc1,5,1,0,24,-3,4
Cc1cccc(-n2cc(-c3ccccc3)c3c(NCc4ccc(F)cc4)ncnc32)c1,8,7,-20,-19,-11,0
COc1cc2c(c(OC)c1OC)-c1ccc(N3CCN(c4cccc(Cl)c4)CC3)c(=O)cc1[C@@H](NC(C)=O)CC2,-1,8,-13,22,-3,55*
Cc1ccc(-n2nc(C)c(/C=C(\C#N)c3nc4ccccc4[nH]3)c2C)cc1C,-6,-37,-280,-72,-57,-44
CC1=C2C[C@@H]3C(CNCc4ccc(F)cc4)C(=O)O[C@@H]3C[C@@]2(C)CCC1 (some centres undefined),-3,-29,7,-10,5,-67
CCN1C(=O)CCCC12CCCN(C(=O)c1cc(C)cc(C)c1)C2 (centres undefined),0,1,12,4,5,16
COc1ccc(-c2cc(C(=O)N3CCC(Cc4ccccc4)CC3)c3cc(Br)ccc3n2)cc1,-2,2,-34,-5,-13,-64
c1cnc(N2CCCC3(COCCN(CC4CC4)C3)C2)cn1 (centres undefined),-2,-2,-37,-23,-22,-6
Cc1ncc(-c2nc(-c3ccccc3)cs2)c(=O)n1CC(=O)Nc1c(F)cccc1F,-11,-15,-431,-119,-196,-13
SMILES,USP10 block,USP7 block,USP30 block,USP17 inh,USP28 block,USP8 inh
COc1ccc(C)cc1NC(=O)N1C[C@@H]2C[C@H]1C[C@@H]2NS(=O)(=O)c1ccccc1,-12,-10,-77,-24,-24,-2
Cc1cc(Nc2ccc(C(=O)NCc3ccco3)cc2)n2nc(-c3cccnc3)nc2n1,5,15,30*,75*,11,11
O=C(Nc1sc2c(c1C(=O)NCc1cccnc1)CCCC2)c1csnn1,12,5,11,49*,38*,-17
CC(=O)N1CCN(c2nc3c(s2)CC(C(=O)Nc2ccccc2C)CC3)CC1 (centres undefined),-7,-4,-40,-20,-15,-36
Cc1cccc(NC(=O)Cn2c(C)cc(=O)n3nc(-c4cccs4)nc23)c1,-2,3,10,47*,3,0
CCCCc1ccc(NC(=O)Nc2ccccc2C(=O)NCC2CC2)cc1,6,6,27,31*,14,20
Cc1cncc(C2CCCN(C(=O)c3ccc4n[nH]nc4c3)C2)n1 (centres undefined),0,1,-7,-11,-11,-2
Cc1cc(C)nc(SCc2cc(=O)c(OC(=O)c3ccc(F)c(F)c3)co2)n1,1,-35,28,9,23,34*
COc1ccc(NC(=O)[C@@H]2CCCN2C2=NS(=O)(=O)c3ccccc32)cn1,-7,-201,i,-126,-165,-140
CC(C)Cn1c(C2CCCCC2)nc2c(c(=O)c3ccccc3n2C)c1=O,5,-3,5,12,-6,-2
Cc1ccc(Cl)cc1NC(=O)c1ccc(N(C)C)cc1,6,0,11,15,-11,0
O=C(Nc1cccc2cccnc12)c1nnn(-c2ccccc2)n1,0,-4,18,44*,0,-20
Cc1cc(-c2cnc(N3CCCC3)nc2C2CCN(c3nccc(C)n3)CC2)on1,-3,9,-2,8,1,0
CCOC(=O)c1ccc(NC(=O)C2CCN(c3nccc4sccc34)CC2)cc1,4,-7,-61,15,18,54*
Cc1ccc(C)c(NS(=O)(=O)c2cc(-c3cnc(C4CC4)o3)ccc2C)c1,12,9,-2,52*,-4,0
Cc1cc(NS(=O)(=O)c2ccc(NC(=O)c3ccc(N4CCCC4)c([N+](=O)[O-])c3)cc2)no1,31*,-12,-49,20,14,-68
CC1=C(c2ccc(C(C)C)cc2)S(=O)(=O)N(CC(=O)Nc2ccccc2C)C1=O,13,8,32*,22,39*,27
COc1ccc(C2=Nc3ccccc3SC(c3ccccc3)C2)cc1 (centres undefined),6,1,9,19,15,41*
Cc1cc(N2CCN(c3ncccn3)CC2)nc2ccc(NC(=O)c3ccco3)cc12,-4,-2,58*,67*,68*,29
COc1cc2c(=O)c(C(=O)c3ccc(F)cc3)cn(CC(=O)Nc3ccc4c(c3)OCCO4)c2cc1OC,14,8,-65,37*,0,-19
